Among all 2,100 compounds or so, about 770 (37%) were called active.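 How the source made its calls: active means by-eye trace score of 1 for enhancers or -1 for inhibitors, so actives lie on both sides (some results past the limit were not filed as active); inactive means score 0, or 3 fluorescent, or 4 baseline rise.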 The list shows a part of the results.

G protein-activated inward rectifier potassium channel 2 (Homo sapiens) + G protein-activated inward rectifier potassium channel 1 (Homo sapiens), sequence (P48051 whole entry, looked up): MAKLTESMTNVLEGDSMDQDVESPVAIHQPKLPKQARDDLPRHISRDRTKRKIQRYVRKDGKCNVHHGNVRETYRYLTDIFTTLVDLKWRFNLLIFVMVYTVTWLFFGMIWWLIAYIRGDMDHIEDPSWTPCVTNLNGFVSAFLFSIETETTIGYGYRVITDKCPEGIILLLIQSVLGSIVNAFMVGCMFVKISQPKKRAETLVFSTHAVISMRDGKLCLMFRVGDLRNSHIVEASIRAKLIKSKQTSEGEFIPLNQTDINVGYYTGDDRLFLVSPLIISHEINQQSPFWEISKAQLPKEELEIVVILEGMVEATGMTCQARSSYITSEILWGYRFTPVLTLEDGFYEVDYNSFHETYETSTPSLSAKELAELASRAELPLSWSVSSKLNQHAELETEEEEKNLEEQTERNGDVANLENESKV
G protein-activated inward rectifier potassium channel 2 (Homo sapiens) + G protein-activated inward rectifier potassium channel 1 (Homo sapiens), sequence (P48549 whole entry, looked up): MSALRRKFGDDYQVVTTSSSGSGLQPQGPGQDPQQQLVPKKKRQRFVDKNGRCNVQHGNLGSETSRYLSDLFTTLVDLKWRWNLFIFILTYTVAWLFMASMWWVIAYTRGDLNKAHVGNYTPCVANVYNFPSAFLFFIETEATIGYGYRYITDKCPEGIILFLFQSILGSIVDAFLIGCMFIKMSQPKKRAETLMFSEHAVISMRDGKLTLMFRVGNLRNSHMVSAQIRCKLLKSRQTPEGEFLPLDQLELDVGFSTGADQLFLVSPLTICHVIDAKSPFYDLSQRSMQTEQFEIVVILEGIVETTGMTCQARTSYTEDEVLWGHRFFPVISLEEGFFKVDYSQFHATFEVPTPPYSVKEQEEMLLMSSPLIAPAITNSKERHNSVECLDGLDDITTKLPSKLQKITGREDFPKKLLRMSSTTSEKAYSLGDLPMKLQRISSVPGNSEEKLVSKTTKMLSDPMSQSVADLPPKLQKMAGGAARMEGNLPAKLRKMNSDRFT

The experiment has as its target G protein-activated inward rectifier potassium channel 2 (Homo sapiens) + G protein-activated inward rectifier potassium channel 1 (Homo sapiens) (UniProt P48051+P48549). In words: GIRK1/2 thallium flux modulators, retest, confirmation, cell-based, HEK293 rmGlu8/hGIRK1/2, FluoZin-2 (AID 623911). Particulars: HEK293 rmGlu8/hGIRK1/2, thallium flux FluoZin-2; actives lie on both sides; glutamate co-added at its EC20 level.
For the compound `O=C(C1CCCN1S(=O)(=O)c1cccc2cccnc12)N1CCc2ccccc21` (stereo not drawn), the manual score is 0 (inactive).

For the compound `Cn1sc(NC(=O)c2cccc(Cl)c2)nc1=O`, the manual score is 0 (inactive).

For the compound `CCc1ccc(Nc2nc3ccccc3c(=O)s2)cc1`, the manual score is 1 (active).

Turning to `O=C(NCCSCc1ccco1)Nc1cccc(Cl)c1`, the manual score was 1 (active).

Turning to `COC(=O)CSC1=NS(=O)(=O)c2ccccc21`, the manual score was -1 (active).

Regarding `COC(=O)c1onc(C(=O)c2ccccc2)c1C(=O)OC`, the manual score is -1 (active).

Take `COc1ccc(-n2c(=S)[nH]c3ccccc32)cc1`: the manual score is 0 (inactive).

As to `Cc1cccc(NC(=S)NNC(=O)c2csc3c2CCCC3)c1`, the manual score is 1 (active).

Regarding `Oc1ccc2ccccc2c1N=Nc1ccccn1`, the manual score is 0 (inactive).

As for `COc1ccccc1OCC(=O)Nc1sc2c(c1C(=O)NCC1CCCO1)CCC2` (stereo not drawn), the manual score is 0 (inactive).

Take `Cc1occc1C(=O)Nc1cccc(C(F)(F)F)c1`: the manual score was 0 (inactive).

Take `CCC/C(=N/NC(=O)c1cccc(Cl)c1)c1ccccc1`: the manual score was 0 (inactive).

`CCc1ccc2c(c1)c(N=NC1=NC(=O)CS1)c(O)n2CC`: the manual score is 1 (active).

Consider `Cc1ccc(C)c(C(=O)c2c(C)nc3sccn23)c1`, for which the manual score was -1 (active).

As for `Cc1ccccc1C(=O)Nc1ccc2nc3n(c(=O)c2c1)CCC3`, the manual score was 0 (inactive).

Consider `CC1=CC(C)(C)n2c(O)c(N=NC(N)=S)c3cccc1c32`, for which the manual score is 0 (inactive).

Take `CCOc1ccc2nc(NC(=O)C(CC)Sc3nc(C)cc(=O)[nH]3)sc2c1` (stereo not drawn): the manual score was 0 (inactive).

For the compound `CC(C)N(Cc1nc(-c2ccccc2)no1)C(=O)CSc1ccccc1`, the manual score was 0 (inactive).

Take `CCN(CC)C(=S)SCC(=O)Nc1nc(=O)c2ccccc2s1`: the manual score was 0 (inactive).

As to `CSc1ccccc1NC(=O)Nc1ccccc1`, the manual score is 1 (active).

On to `CCn1c(-c2ccc(-c3ccccc3)cc2)c[nH]c1=S`, for which the manual score was 0 (inactive).

On to `CCC1(c2ccc(Cl)cc2)NC(=S)N(c2ccccc2)N1` (stereo not drawn), for which the manual score was 1 (active).

As for `CN1CCN(S(=O)(=O)c2cccc(S(=O)(=O)c3cccc(S(=O)(=O)N4CCN(C)CC4)c3)c2)CC1`, the manual score was 0 (inactive).

Consider `Cc1cc(C)c2nc(NC(=O)c3cc(C)on3)sc2c1`, for which the manual score is 1 (active).

On to `CCOC(=O)N1CCN(c2c(F)cc3[nH]c(=S)[nH]c3c2Br)CC1`, for which the manual score was -1 (active).

As for `O=C(CSc1ccc(-c2ccco2)nn1)c1ccccc1`, the manual score is 0 (inactive).

On to `Cc1ccc(/C=N\NC(=O)c2cc([N+](=O)[O-])cc([N+](=O)[O-])c2)o1`, for which the manual score was 0 (inactive).

Turning to `O=C(NC(=S)N1CCCc2ccccc21)c1ccc([N+](=O)[O-])cc1`, the manual score was 1 (active).

For `O=C(NCCN1CCN(C(=O)Nc2ccccc2)CC1)Nc1ccccc1`, the manual score is 0 (inactive).

`Cc1cccc(-n2c(C)nc3sccc3c2=O)c1`: the manual score was 0 (inactive).

As to `O=C1N=C(c2ccccc2)S/C1=C\c1cccs1`, the manual score is 0 (inactive).

On to `CCOC(=O)C1=C(NC(=S)NC(=O)c2ccccc2)c2ccccc2CC1C(C)C` (stereo not drawn), for which the manual score is 0 (inactive).

Turning to `Clc1ccc(Cc2ccc(SCc3ccccc3)nn2)c(Cl)c1`, the manual score is 0 (inactive).

In the case of `COC(=O)c1c(NS(=O)(=O)c2cccs2)sc2c1CCCC2`, the manual score was 1 (active).

`O=C(Nc1nnc(-c2ccccc2F)s1)C1CCCO1` (stereo not drawn): the manual score is 0 (inactive).

In the case of `CCC(C)NC(=O)CN1C(=O)CC(C)(C)S(=O)(=O)c2ccccc21` (stereo not drawn), the manual score was 0 (inactive).

Take `CCCCN(C)C1=CC2=CC(=C(C#N)C#N)CCC2CC1` (stereo not drawn): the manual score is 3 (inactive).

Regarding `O=C(Oc1c(Cl)cc(Cl)c2cccnc12)c1ccco1`, the manual score is 1 (active).

On to `CCCCN(CCCC)c1nc2ccccc2nc1C(C#N)C(=O)NCCCOC` (stereo not drawn), for which the manual score is 3 (inactive).

As to `Cc1cccc(NC(=S)NC(=O)CCc2ccccc2)c1`, the manual score is 0 (inactive).

For the compound `O=C(NC(=S)Nc1ccccc1N1CCCC1)c1ccc([N+](=O)[O-])cc1`, the manual score is 1 (active).

With `CN1CCN(CC(=O)N2c3ccccc3C(C)(c3ccc(Cl)cc3)CC2(C)C)CC1` (stereo not drawn), the manual score is -1 (active).

Turning to `CC(C)Oc1ccccc1C1Nc2ccccc2C(=O)N1c1ccc2c(c1)OCCO2` (stereo not drawn), the manual score is 0 (inactive).

For `Cc1ccc(C(=O)NC(=S)Nc2ccccc2C(F)(F)F)cc1`, the manual score was 1 (active).

In the case of `Cc1ccccc1C(=O)N/N=C/c1ccc([N+](=O)[O-])s1`, the manual score was 0 (inactive).

With `COc1cccc(NC(=O)NCCCSC2CCCCC2)c1`, the manual score is 1 (active).

Turning to `CC(C)c1nc(=S)c2ccccc2[nH]1`, the manual score is 1 (active).

On to `COC(=O)Nc1nnc(Cc2ccc(Cl)cc2)s1`, for which the manual score was 0 (inactive).

Regarding `CC1CC(=S)Nc2ccccc2N1Cc1ccccc1` (stereo not drawn), the manual score was 0 (inactive).

For `CCCCn1c(-c2csc3c2CCCC3)n[nH]c1=S`, the manual score is -0.5 (inactive).

With `Fc1ccc(NC(=S)NCc2ccccc2Cl)cc1`, the manual score was 1 (active).

Take `O=C(NC1CC1)c1ccc(CSCc2cccc(F)c2)o1`: the manual score is 0 (inactive).

For the compound `COc1ccc2[nH]c(C)c(C(=O)CN3CC(C)OC(C)C3)c2c1` (stereo not drawn), the manual score was 0 (inactive).

For `CCN(CC)CCn1c(=S)[nH]c2cc(Cl)ccc2c1=O`, the manual score is 0 (inactive).

For the compound `Cc1cccc(N2CCN(C(=O)c3ccc(Cl)c(S(=O)(=O)N4CCc5ccccc5C4)c3)CC2)c1C`, the manual score is 0 (inactive).

`CCOc1ccccc1N1CCN(C(=O)c2cc3c(s2)CCC3)CC1`: the manual score is -0.5 (inactive).

`O=C(c1ccc2nccnc2c1)N1CCN(Cc2ccc3c(c2)OCO3)CC1`: the manual score was 1 (active).

As to `S=C(NCc1ccc(Cl)cc1Cl)Nc1ccccc1`, the manual score is 1 (active).

Turning to `CC1CCCC(n2c(=S)[nH]c3ccccc3c2=O)C1C` (stereo not drawn), the manual score was 3 (inactive).

Consider `CC(C)Cn1c2c(c(O)c(C(=O)Nc3ncccc3O)c1=O)CCCC2`, for which the manual score is 0 (inactive).

On to `CC(/C=C\c1cccnc1)=C/C(=O)O`, for which the manual score is 0 (inactive).

As for `S=C(N/N=C/c1ccccc1)N1CCOCC1`, the manual score is 0.5 (inactive).

Turning to `CN(C(=O)c1cccnc1)c1nnc(-c2cnccn2)s1`, the manual score was 0 (inactive).

As for `O/N=C/c1cc(Cl)ccc1OCc1cccc2ccccc12`, the manual score is 0 (inactive).

Regarding `CC(C)n1c(NCc2c[nH]c3ccccc23)nc2ccccc21`, the manual score was -1 (active).

For `CCCN1CCC(NC(=O)Nc2ccc(F)cc2F)CC1`, the manual score is 0 (inactive).

As for `CC(C)CCNC(=O)C(C)N(C(=O)Cn1nnc(-c2ccc(F)cc2)n1)C1CCCC1` (stereo not drawn), the manual score was 0.5 (inactive).

On to `CCCCCCn1cnc2c(c1=O)c1nc3ccccc3nc1n2/N=C/c1ccco1`, for which the manual score was 0 (inactive).

As to `CCOC(=O)C(Cc1ccccc1)NC(=O)Cn1nnc(-c2ccccc2)n1` (stereo not drawn), the manual score is 1 (active).

As for `CC(C)(C)c1nn(-c2ccccc2)c2[nH]c(=O)c(CNCc3ccc4c(c3)OCO4)cc12`, the manual score was 0 (inactive).

In the case of `Cc1ccc(NC(=S)NNc2ncc(C(F)(F)F)cc2Cl)c(C)c1`, the manual score was 0 (inactive).

Consider `CCOC(=O)c1c(C)oc2ccc(O)c(CN3CCCCC3)c12`, for which the manual score was -1 (active).

`CCOC(=O)c1c(NS(=O)(=O)c2ccc(Br)cc2)sc2c1CCC2`: the manual score is 1 (active).

Take `CO/N=C(\Cn1ncc(N2CCCC2)c(Br)c1=O)c1ccc(Cl)cc1`: the manual score is -1 (active).

With `O=C(NC(=S)N1CCN(c2c(Cl)cccc2[N+](=O)[O-])CC1)c1cccs1`, the manual score is 1 (active).

For `CC1=NCCN1S(=O)(=O)c1cc(Cl)ccc1Cl`, the manual score is 0 (inactive).

As to `CCOc1ccc(C2=NNC(c3cccs3)=Nc3ccc(OC)cc32)cc1`, the manual score is 0 (inactive).

On to `Cc1ccccc1NC(=S)c1nc2ccccc2[nH]1`, for which the manual score is 1 (active).

For the compound `CN1C(=O)C2(C(C#N)=C(N)N(c3cc(Cl)cc(Cl)c3)C3=C2C(=O)CCC3)c2ccccc21` (stereo not drawn), the manual score was 0 (inactive).

With `C/C(=N/NC(=O)c1cc(Cl)ccc1O)C12CC3CC(CC(C3)C1)C2`, the manual score was 0 (inactive).

For the compound `CCOC(=O)c1ccccc1NC(=O)CSc1nnc(Cc2cccn2C)n1-c1ccc(F)cc1`, the manual score was -1 (active).

With `COc1cccc(N2CCN(c3c4c(nc5ncnn35)CCC4)CC2)c1`, the manual score was 0 (inactive).

`CC1CN(S(=O)(=O)c2ccc(C(=O)Nc3nnc(-c4ccc5c(c4)CCCC5)o3)cc2)CC(C)O1` (stereo not drawn): the manual score is 0 (inactive).

Consider `CC1CCN(CC(O)COC2CCC(C(C)(C)C)CC2)CC1` (stereo not drawn), for which the manual score is -1 (active).

Consider `CN(C)CCNC(=O)c1cc2c(s1)-c1ccccc1OC2`, for which the manual score is 0 (inactive).

Regarding `O=C(CC(=O)Nc1ccccn1)Nc1ccccn1`, the manual score is 0 (inactive).

As for `CCOC(=O)C1=C(NC(=S)NC(=O)c2ccccc2)c2ccccc2CC1(C)C`, the manual score was 0 (inactive).

`CCOC(=O)Cn1c(=O)oc2cc(S(=O)(=O)NCCCc3ccccc3)ccc21`: the manual score was 0 (inactive).

`C/C(CC(=O)NC(C)C)=N\NC(=O)COc1cc(C)c(Br)cc1Br`: the manual score is 1 (active).

On to `O=[n+]1c2c(n([O-])c3cc(F)c(N4CCCC4)cc31)CCC2`, for which the manual score is 3 (inactive).

Turning to `C/C(=N\NC(=S)NCCc1ccccc1)c1ccc(C)cc1`, the manual score was 0 (inactive).

Turning to `O=C(CN1CCCCC1)Nc1cccc(Oc2ccccc2)c1`, the manual score was 0 (inactive).

For `O=c1cc(Cn2ccnc2)c2cc3c(cc2o1)CCC3`, the manual score is 0 (inactive).

In the case of `O=C(O)CC/C(=C\c1cc([N+](=O)[O-])ccc1Cl)c1nc2ccccc2s1`, the manual score was -0.5 (inactive).

For `CCOC(=O)c1ccc(NC(=S)NC2CCCC2)cc1`, the manual score was 1 (active).

For the compound `CCCCN(C)S(=O)(=O)c1ccc(C(=O)Nc2nnc(-c3cccs3)o2)cc1`, the manual score was 1 (active).

`Cc1ccc(-c2cn(-c3ccccc3)c(SCC(=O)NC3CCS(=O)(=O)C3)n2)cc1C` (stereo not drawn): the manual score was 0 (inactive).

`COC(=O)c1ccccc1NC(=S)NC(=O)COc1ccccc1`: the manual score is 1 (active).

For the compound `CCCc1cc(-c2n[nH]c(=S)n2C(C)c2ccccc2)cs1` (stereo not drawn), the manual score was 0 (inactive).

As for `CCCn1cc(NC(=O)c2cc(-c3ccccc3)on2)cn1`, the manual score is 1 (active).

For `COC(=O)c1ccc(-n2c(C)cc(C(=O)CSc3ccc(NC(C)=O)cc3)c2C)cc1`, the manual score is 1 (active).

Take `COc1cc(-c2nnc(CSc3nc4ccccc4s3)o2)cc(OC)c1OC`: the manual score is -0.5 (inactive).

As for `CC(Nc1nc(N2CCCC2)nc2ccccc12)c1ccccc1` (stereo not drawn), the manual score is -1 (active).

For `COc1ccc(-n2c(=O)[nH]cc(C(=O)Nc3ccc(NC(C)=O)cc3)c2=O)cc1`, the manual score was 0 (inactive).

Turning to `Cc1cccc(NC(=S)NNC(=O)c2sccc2C)c1`, the manual score was 1 (active).

In the case of `O=C(CN1C(=O)c2cccc3cccc(c23)C1=O)N1CCN(c2ccccn2)CC1`, the manual score was 3 (inactive).

For the compound `COCC(=O)/C=C1\Sc2ccccc2N1C`, the manual score was 0 (inactive).

For `Cn1c(=O)c(NCCO)c2c3c(cccc31)C(=O)c1ccccc1-2`, the manual score was 3 (inactive).

The values are drawn from PubChem BioAssay AID623911 (Vanderbilt High Throughput Screening Facility, 2012).
